This is an account of results in ChEMBL document CHEMBL1961873, “Compounds: GSK PKIS; Assays: Nanosyn kinase panel” (2012).

In test [1] the target is T1, Inhibitor of nuclear factor kappa-B kinase subunit epsilon (Homo sapiens) (UniProt Q14164).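 Further: reported values are averaged percent inhibition figures against human IKKε.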
T1 sequence (whole entry): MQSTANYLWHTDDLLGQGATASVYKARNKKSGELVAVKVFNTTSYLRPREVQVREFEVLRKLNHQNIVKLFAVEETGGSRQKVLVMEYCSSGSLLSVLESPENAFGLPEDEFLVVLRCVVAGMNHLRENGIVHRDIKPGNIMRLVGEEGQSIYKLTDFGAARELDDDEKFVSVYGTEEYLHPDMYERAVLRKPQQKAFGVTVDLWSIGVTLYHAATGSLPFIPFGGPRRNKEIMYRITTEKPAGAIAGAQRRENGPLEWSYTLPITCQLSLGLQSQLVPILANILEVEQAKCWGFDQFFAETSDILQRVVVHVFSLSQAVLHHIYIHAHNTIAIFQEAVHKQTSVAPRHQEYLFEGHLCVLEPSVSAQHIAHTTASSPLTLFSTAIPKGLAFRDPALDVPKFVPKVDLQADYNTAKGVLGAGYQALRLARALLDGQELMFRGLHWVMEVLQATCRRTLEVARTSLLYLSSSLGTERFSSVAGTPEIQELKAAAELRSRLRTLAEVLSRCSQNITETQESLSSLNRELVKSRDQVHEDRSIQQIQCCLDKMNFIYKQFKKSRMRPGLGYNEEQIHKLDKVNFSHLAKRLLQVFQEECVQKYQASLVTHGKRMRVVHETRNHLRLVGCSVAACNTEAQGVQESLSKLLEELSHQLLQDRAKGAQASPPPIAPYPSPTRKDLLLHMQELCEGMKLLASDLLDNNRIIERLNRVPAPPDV
The settings on record: at 1 µM.

Test [2] deals with T2, Serine/threonine-protein kinase Nek1 (Homo sapiens) (UniProt Q96PY6).
T2 sequence (whole entry): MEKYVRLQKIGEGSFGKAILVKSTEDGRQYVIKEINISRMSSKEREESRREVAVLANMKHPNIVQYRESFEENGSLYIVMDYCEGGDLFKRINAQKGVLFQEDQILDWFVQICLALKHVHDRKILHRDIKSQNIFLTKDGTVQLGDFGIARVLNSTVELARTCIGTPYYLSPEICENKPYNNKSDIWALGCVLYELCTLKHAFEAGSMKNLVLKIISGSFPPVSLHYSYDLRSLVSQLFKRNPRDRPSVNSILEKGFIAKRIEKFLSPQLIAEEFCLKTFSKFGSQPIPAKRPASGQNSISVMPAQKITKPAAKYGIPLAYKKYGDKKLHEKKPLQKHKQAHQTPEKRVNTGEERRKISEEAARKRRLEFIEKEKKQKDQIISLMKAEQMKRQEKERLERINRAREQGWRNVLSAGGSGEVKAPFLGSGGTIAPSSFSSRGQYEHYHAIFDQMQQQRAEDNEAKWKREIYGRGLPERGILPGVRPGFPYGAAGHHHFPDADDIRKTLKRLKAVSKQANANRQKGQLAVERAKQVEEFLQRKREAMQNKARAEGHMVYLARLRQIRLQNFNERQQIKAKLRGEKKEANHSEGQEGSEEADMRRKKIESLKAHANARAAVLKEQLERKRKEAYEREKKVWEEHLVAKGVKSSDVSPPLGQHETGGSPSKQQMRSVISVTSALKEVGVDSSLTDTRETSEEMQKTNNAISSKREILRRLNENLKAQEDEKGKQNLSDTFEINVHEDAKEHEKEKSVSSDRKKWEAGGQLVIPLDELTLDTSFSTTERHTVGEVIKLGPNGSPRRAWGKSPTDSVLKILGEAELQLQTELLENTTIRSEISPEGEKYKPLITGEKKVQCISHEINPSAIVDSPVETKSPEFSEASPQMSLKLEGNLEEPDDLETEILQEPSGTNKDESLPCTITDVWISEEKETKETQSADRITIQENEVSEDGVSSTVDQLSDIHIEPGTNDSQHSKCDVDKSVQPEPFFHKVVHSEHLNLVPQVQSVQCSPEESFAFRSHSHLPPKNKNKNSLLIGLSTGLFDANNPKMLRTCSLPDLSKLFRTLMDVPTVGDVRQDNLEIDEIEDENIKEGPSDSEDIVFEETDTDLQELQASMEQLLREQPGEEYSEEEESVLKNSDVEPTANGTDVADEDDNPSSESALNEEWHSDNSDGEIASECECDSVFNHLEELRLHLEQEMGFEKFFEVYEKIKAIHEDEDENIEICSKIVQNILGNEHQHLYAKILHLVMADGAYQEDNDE
To be noted: at 0.1 µM.

In test [3] the target is T2, Serine/threonine-protein kinase Nek1 (Homo sapiens). To be noted: at 1 µM.
In test [4] the target is T3, Serine/threonine-protein kinase Nek2 (Homo sapiens) (UniProt P51955).
T3 sequence (whole entry): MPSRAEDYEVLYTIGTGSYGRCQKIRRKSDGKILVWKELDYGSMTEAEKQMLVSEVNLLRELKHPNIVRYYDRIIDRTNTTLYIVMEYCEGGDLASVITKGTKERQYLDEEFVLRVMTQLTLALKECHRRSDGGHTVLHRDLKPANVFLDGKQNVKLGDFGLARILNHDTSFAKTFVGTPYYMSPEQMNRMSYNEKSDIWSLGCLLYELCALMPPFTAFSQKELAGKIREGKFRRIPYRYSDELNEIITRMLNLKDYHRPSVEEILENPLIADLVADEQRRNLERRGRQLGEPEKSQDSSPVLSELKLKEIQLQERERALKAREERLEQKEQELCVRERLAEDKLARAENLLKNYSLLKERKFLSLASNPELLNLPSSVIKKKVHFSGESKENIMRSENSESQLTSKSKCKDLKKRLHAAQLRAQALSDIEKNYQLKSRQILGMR
The settings on record: at 0.1 µM.

The target of test [5] is T3, Serine/threonine-protein kinase Nek2 (Homo sapiens). The settings on record: at 1 µM.
Test [6] has as its target Serine/threonine-protein kinase Nek6 (Homo sapiens) (UniProt Q9HC98). To be noted: at 0.1 µM.
Test [7] shares this target. The settings on record: at 1 µM.
Test [8] addresses Serine/threonine-protein kinase Nek7 (Homo sapiens) (UniProt Q8TDX7). The settings on record: at 0.1 µM.
Test [9] has the same target. The settings on record: at 1 µM.
Test [10] addresses T4, Serine/threonine-protein kinase Nek9 (Homo sapiens) (UniProt Q8TD19).
T4 sequence (whole entry): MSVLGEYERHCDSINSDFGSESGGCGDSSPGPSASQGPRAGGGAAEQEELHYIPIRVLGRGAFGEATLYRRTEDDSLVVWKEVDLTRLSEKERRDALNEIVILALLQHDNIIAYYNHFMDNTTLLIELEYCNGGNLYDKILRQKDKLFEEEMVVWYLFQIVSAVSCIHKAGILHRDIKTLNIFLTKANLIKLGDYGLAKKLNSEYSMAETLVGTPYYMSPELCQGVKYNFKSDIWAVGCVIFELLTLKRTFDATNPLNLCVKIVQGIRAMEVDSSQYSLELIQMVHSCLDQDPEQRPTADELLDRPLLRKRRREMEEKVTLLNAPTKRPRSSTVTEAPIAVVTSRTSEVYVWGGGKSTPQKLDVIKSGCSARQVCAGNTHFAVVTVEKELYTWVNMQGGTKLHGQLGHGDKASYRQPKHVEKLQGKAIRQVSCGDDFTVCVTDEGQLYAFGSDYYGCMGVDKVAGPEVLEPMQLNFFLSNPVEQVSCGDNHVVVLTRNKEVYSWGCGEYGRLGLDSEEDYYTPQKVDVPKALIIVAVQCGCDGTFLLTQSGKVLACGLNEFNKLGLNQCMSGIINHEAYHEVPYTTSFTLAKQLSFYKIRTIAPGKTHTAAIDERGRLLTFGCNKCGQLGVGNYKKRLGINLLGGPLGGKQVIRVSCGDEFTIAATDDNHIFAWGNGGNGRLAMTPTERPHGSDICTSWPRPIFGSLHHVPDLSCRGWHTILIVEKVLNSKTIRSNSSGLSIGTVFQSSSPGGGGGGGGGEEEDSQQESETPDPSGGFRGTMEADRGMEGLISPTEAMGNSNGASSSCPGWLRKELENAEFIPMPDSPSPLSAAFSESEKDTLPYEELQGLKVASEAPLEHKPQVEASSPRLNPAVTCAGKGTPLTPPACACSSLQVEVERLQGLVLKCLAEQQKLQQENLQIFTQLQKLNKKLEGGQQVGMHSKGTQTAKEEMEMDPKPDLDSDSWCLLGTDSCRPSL
To be noted: at 0.1 µM.

The target in test [11] is T4, Serine/threonine-protein kinase Nek9 (Homo sapiens). The settings on record: at 1 µM.
For test [12], the target named is Serine/threonine-protein kinase PLK1 (Homo sapiens) (UniProt P53350). The settings on record: at 0.1 µM.
The target is the same in test [13]. To be noted: at 1 µM.
The target of test [14] is T5, Dual specificity protein kinase TTK (Homo sapiens) (UniProt P33981).
T5 sequence (whole entry): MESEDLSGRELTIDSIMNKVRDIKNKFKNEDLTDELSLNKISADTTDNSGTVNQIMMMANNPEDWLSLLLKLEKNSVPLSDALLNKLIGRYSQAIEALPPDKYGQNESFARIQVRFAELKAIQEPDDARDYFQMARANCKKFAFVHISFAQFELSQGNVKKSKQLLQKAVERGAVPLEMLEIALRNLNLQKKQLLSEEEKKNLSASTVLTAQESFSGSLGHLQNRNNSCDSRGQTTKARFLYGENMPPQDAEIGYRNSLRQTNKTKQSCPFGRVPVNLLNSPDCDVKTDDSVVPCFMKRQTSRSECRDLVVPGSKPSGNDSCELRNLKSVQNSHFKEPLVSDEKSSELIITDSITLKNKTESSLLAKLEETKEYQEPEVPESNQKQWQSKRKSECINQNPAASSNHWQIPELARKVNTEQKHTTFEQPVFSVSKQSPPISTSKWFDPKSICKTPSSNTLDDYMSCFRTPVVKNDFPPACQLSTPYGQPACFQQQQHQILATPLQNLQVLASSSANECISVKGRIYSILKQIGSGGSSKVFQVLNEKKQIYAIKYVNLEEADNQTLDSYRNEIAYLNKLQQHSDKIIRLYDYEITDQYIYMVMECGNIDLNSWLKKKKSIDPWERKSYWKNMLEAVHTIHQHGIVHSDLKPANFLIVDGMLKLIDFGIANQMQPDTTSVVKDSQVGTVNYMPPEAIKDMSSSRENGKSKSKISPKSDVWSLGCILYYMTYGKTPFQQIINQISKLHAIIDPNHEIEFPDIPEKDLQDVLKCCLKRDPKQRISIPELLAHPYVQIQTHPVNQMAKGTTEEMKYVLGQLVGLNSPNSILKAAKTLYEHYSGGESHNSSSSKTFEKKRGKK
The settings on record: at 0.1 µM.

For test [15], the system named is T6, Receptor-type tyrosine-protein kinase FLT3 (Homo sapiens), P36888 [D835Y].
T6 sequence (whole entry): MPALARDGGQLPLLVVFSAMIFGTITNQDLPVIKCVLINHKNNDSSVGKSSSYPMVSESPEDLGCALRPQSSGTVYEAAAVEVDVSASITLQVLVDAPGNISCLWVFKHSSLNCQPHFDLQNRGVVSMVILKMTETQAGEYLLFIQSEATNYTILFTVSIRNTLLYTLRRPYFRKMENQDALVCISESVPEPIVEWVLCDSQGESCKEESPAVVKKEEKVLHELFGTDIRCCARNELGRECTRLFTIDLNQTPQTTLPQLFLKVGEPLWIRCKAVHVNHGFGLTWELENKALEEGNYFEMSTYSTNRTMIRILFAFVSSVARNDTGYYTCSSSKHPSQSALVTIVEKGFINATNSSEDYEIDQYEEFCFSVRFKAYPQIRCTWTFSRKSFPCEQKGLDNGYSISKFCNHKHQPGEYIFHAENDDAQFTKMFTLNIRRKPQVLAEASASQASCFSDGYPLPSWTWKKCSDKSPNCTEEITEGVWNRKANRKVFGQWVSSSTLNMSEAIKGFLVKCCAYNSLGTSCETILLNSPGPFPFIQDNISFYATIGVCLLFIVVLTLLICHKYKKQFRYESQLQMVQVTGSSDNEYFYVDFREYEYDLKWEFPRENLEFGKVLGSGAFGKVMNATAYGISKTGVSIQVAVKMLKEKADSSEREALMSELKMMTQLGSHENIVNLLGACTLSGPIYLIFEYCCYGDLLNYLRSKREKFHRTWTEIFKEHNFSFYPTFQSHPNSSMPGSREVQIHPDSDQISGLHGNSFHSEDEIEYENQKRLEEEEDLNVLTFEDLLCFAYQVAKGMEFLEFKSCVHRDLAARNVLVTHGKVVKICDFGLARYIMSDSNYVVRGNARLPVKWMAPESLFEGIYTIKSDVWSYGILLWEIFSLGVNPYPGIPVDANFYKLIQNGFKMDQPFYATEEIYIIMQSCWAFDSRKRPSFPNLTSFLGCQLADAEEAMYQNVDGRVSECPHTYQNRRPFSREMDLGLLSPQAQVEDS
To be noted: at 1 µM.

Test [16] has as its target Vascular endothelial growth factor receptor 3 (Homo sapiens) (UniProt P35916). The settings on record: at 0.1 µM.
For test [17] the target is unchanged. To be noted: at 1 µM.
Test [18] deals with Macrophage colony-stimulating factor 1 receptor (Homo sapiens) (UniProt P07333). The settings on record: at 0.1 µM.
For test [19] the target is unchanged. To be noted: at 1 µM.
Test [20] concerns the target Tyrosine-protein kinase Fyn (Homo sapiens) (UniProt P06241). The settings on record: at 0.1 µM.

Each structure is given as a SMILES string.

Sequence of Vascular endothelial growth factor receptor 3 (Homo sapiens) (P35916 whole entry): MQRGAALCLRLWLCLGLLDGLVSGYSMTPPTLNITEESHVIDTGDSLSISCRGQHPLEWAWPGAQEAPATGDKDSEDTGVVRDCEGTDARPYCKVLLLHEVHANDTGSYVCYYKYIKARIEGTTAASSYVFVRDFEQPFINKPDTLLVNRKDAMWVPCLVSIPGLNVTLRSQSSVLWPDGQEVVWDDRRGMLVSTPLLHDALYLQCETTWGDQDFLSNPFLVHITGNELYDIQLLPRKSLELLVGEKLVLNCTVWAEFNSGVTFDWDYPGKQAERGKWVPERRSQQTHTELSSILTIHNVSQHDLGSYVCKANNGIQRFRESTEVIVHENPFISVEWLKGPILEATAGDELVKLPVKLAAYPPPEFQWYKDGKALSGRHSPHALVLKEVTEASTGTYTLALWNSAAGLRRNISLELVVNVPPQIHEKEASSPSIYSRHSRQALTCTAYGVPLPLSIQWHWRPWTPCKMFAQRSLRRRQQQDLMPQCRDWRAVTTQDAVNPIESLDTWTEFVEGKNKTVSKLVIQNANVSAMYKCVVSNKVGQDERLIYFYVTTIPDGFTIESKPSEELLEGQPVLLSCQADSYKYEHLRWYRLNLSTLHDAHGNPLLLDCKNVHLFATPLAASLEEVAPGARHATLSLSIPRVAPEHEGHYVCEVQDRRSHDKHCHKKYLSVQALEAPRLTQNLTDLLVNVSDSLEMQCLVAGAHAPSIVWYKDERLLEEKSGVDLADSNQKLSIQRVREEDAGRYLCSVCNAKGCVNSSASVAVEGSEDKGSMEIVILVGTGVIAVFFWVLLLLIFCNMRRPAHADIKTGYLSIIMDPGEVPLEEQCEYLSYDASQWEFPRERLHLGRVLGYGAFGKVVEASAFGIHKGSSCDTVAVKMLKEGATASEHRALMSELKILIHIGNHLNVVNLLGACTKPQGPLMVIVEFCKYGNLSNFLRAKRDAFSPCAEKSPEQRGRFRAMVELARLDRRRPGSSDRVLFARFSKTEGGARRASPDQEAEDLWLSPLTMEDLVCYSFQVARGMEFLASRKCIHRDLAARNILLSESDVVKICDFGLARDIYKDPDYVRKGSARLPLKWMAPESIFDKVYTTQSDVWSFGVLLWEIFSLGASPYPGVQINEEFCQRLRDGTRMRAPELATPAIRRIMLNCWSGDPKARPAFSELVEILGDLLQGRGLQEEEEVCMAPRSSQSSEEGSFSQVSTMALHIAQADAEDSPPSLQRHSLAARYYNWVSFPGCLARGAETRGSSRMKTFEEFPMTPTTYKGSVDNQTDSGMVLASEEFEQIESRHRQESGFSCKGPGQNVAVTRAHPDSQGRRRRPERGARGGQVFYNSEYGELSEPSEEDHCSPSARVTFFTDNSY
Sequence of Macrophage colony-stimulating factor 1 receptor (Homo sapiens) (P07333 whole entry): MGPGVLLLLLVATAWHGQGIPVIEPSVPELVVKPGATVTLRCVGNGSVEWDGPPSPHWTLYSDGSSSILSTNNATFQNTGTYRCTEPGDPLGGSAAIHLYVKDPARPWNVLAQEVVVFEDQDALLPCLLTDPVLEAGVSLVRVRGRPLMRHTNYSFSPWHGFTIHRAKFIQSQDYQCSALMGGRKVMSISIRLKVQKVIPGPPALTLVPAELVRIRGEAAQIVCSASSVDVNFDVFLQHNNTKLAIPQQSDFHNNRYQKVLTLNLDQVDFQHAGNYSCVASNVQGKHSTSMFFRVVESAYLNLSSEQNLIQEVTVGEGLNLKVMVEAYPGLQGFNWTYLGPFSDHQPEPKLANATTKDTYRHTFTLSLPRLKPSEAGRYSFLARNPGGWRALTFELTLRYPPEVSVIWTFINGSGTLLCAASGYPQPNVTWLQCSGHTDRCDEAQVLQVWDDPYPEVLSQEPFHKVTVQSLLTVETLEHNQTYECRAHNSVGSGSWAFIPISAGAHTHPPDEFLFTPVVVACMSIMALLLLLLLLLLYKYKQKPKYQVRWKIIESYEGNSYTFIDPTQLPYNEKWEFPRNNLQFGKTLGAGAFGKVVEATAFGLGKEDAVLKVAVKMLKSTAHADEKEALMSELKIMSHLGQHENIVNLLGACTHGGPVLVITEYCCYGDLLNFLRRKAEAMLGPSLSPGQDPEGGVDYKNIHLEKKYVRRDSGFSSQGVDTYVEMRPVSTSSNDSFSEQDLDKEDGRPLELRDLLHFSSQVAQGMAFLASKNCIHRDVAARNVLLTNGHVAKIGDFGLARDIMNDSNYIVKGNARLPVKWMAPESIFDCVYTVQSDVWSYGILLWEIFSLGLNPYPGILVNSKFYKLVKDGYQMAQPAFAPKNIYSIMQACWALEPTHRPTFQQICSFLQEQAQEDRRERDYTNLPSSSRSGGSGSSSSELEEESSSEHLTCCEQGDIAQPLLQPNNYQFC
Sequence of Serine/threonine-protein kinase Nek7 (Homo sapiens) (Q8TDX7 whole entry, looked up): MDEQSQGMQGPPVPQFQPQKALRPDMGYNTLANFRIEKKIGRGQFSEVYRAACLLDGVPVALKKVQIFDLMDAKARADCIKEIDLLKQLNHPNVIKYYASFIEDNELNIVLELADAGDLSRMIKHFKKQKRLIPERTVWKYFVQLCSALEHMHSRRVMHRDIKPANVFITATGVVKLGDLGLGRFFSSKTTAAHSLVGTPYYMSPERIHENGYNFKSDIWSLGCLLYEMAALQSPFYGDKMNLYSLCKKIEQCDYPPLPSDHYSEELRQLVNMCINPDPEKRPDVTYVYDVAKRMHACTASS
Sequence of Serine/threonine-protein kinase PLK1 (Homo sapiens) (P53350 whole entry): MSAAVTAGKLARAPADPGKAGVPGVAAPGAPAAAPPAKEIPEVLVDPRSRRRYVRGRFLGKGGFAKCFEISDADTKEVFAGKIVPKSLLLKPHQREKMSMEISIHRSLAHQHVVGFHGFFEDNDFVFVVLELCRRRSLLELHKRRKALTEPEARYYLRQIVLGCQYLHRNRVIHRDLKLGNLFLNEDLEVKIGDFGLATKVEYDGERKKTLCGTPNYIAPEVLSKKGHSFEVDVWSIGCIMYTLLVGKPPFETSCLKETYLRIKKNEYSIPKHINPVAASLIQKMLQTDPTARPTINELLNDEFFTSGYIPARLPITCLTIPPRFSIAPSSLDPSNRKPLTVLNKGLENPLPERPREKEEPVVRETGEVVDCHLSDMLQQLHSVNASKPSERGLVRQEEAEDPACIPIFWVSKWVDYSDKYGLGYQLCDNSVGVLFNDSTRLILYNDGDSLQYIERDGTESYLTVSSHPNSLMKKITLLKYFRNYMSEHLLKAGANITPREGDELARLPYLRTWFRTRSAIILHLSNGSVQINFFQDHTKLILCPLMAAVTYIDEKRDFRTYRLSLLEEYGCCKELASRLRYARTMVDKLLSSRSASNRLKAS
Sequence of Serine/threonine-protein kinase Nek6 (Homo sapiens) (Q9HC98 whole entry): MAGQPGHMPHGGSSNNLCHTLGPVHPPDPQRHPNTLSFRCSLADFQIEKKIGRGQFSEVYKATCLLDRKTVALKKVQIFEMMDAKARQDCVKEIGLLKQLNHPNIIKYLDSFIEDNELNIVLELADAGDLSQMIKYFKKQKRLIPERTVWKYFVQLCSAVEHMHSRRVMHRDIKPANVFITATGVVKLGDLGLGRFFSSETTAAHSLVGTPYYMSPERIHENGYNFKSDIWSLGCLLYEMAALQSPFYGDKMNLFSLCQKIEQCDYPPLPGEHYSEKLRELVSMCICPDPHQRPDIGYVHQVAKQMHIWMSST
Sequence of Tyrosine-protein kinase Fyn (Homo sapiens) (P06241 2-537 limits assumed): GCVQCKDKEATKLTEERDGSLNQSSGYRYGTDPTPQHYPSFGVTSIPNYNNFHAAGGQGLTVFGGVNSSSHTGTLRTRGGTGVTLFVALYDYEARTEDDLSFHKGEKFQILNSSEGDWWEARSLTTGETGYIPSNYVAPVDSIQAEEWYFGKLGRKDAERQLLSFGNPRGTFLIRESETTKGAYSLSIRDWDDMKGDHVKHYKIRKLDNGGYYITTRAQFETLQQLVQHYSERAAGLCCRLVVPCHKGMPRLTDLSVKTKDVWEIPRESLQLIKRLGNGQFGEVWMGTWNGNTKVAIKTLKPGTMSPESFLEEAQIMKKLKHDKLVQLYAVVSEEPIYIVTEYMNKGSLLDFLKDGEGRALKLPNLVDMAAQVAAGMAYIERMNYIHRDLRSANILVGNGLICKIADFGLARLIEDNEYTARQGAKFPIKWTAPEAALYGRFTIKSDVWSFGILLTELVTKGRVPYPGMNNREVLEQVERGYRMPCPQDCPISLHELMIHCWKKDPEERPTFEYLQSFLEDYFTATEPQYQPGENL

The term inhibition denotes the relative decrease from the control value, in per cent. Take `COc1cccc(-n2nc(C)c3c(N/N=C(\C)c4ccncc4)ncnc32)c1`: the inhibition is 1.16% in test [1]; 1.7% in [2]; -0.2% in test [3]; 1.96% in test [4]; -1.21% in [5]; 1.56% in test [6]. The inhibition in test [7] was 1.26%; in test [8] it was 0.76%; in [9] it was 2.39%; in test [10], 4.23%; in test [11], 2.13%; in test [12], -0.78%. For the same compound, the inhibition is 2.34% in test [13]; 2.35% in test [14]; 1.49% in [15]; 1.67% in [16]; 1.25% in test [17]; -1.96% in test [18]. The inhibition in test [19] stood at 5.8%; in test [20] it was 1.21%.
In the case of `COc1ccc(-c2nn3ncccc3c2-c2ccnc(Nc3cccc(C(F)(F)F)c3)n2)cc1`, the inhibition in test [1] was 4.37%; in test [2], 1.37%; in test [3] it was 0.9%; in [4] it was 4.06%; in test [5], 1.46%; in test [6] it was -1.61%. In addition, the inhibition in test [7] came to 1.08%; in [8], 1.12%; in test [9], 2.05%; in test [10], 6.48%; in test [11] it was 3.9%; in test [12] it was 1.94%. Besides, the inhibition in test [13] was 0.44%; in [14], 5.91%; in [15] it was -4.73%; in test [16] it was 1.62%; in test [17], 10.2%; in test [18], 2.47%. In addition, the figures for the inhibition in test [19] and in test [20] were 19.4% and 1.38%, respectively.
